# Results from PubChem BioAssay AID652126 (The Scripps Research Institute Molecular Screening Center, 2013).
# Hit rate of the full screen: of about 370,000 compounds, about 3,700 (1%) were called active. The entries come from a sample that favours actives as a whole. Values without a mark were called inactive.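 The calls were made as follows: active = activation above the mean over all tested compounds plus 3 SD (cut at about 0.9% in these data); inactive = the rest.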
# System: Nuclear hormone receptor DAF-12 (Strongyloides stercoralis)
# Assay: S. stercoralis DAF-12 nuclear receptor activators, primary screen, cell-based, luminescence, HEK293, GRIP1 co-expression, lit1-tk-luc (AID 652126);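 also: 0% = DMSO-only wells and 100% = 3 µM delta7-dafachronic acid wells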
# Settings: HEK293 ssDAF-12/GRIP1 lit1-tk-luc reporter, at 6.8 µM, stronger effect = higher value, % of 3 µM dafachronic acid response
row,SMILES,activation
1,Cc1cc(C)nc(Nc2n[nH]c(-c3ccccc3N)n2)n1,1.05% (active)
2,O=C(NCCc1c[nH]c2ccccc12)OCc1cn(-c2c(F)cccc2F)nn1,-1.14%
3,COC1=C[C@H](C(=O)NCCNC(C)=O)[C@H](C)[C@@H](c2ccccc2)CC1=O,-1.26%
4,Cc1ccc(S(=O)(=O)Nc2nc3ccccc3nc2N2CCc3ccccc3C2)cc1,1.37% (active)
5,O=C(CNC(=O)c1ccccc1)OC(C(=O)Nc1cc([N+](=O)[O-])ccc1F)c1ccccc1 (stereo unspecified),-2.1%
6,Cc1ccc(/C=C2\CCn3c2nc2cc(C(=O)O)ccc2c3=O)c(C)c1,-1.16%
7,FC(F)(F)c1cccc(NC(=S)OC2CCC23CCC(c2ccccc2)CC3)c1 (stereo unspecified),-0.81%
8,O=C(c1cn2ccccc2n1)N1CCc2c([nH]c3ccccc23)C1c1ccccn1 (stereo unspecified),0.91% (active)
9,COc1ccc(-n2c(SCC(=O)Nc3ccc4c(c3)OCCO4)nnc2-c2ccc(Cl)cc2)cc1,-1.63%
10,CCN(C(=O)[C@@H](C1CC1)[C@@H](O)c1ccc2ccccc2c1)c1ccccc1,-1.3%
11,Cc1cccc(-n2nc3c(c2NC(=O)c2cc4ccccc4o2)CS(=O)(=O)C3)c1,-0.31%
12,Cc1cc(=O)[nH]c(SCC(=O)Nc2ccc(Cl)cc2C)n1,-1.2%
13,COc1ccc(C(=O)CC(=O)c2ccc(C)cc2)c(O)c1,-1.3%
14,COCCNc1nc(N)c([N+](=O)[O-])c(NCCO)n1,-1.31%
15,CC(=O)c1cc(-c2ccc3ccccc3c2)c(=O)n2c1CCC2,-1.47%
16,CC(C)CNc1cccc2c1S(=O)(=O)N(Cc1cn(Cc3ccccc3C(F)(F)F)nn1)Cc1ccccc1O2,-0.93%
17,CCOC(=O)[C@@]12CCC3=C1N(CCC3)C(=O)[C@H](CC(=O)N1CCN(C(=O)c3ccco3)CC1)C2,-0.8%
18,Cc1ccc(NC(=O)CN2CCc3ccccc3C2)cc1C,1.3% (active)
19,Clc1ccc(-n2c(COc3ccccc3)nnc2SCc2nc3ccccc3[nH]2)cc1,-1.69%
20,O=C(NCCCNC(=O)c1ccccc1Cl)c1cnccn1,-0.77%
21,CSCCNC(=O)c1ccc2nc(Cc3ccccc3F)oc2c1,1.4% (active)
22,O=C(c1cc(COc2ccc(F)cc2F)on1)N1CCOCC1,0.37%
23,CCOC(=O)c1cccc(NC(=O)CN(C)S(=O)(=O)c2ccc(-c3cocn3)s2)c1,0.72%
24,CCOC(=O)c1c(NC(=S)Nc2ccccc2)sc2c1CCN(C)C2,-1.34%
25,COc1ccc(Cc2nc3ccc(C(=O)NCC4CCOCC4)cc3o2)cc1OC,-0.41%
26,CCOc1ccc(NC(=O)c2ccc(NC(=O)CN3C(=O)C(=O)N(CC(C)C)C3=O)cc2)cc1,-0.14%
